# Measured values: PubChem BioAssay (NCI)
# The panel holds about 79,000 compounds, 15% with a hit somewhere; the sample as a whole holds those more often. A number with no mark means an inactive call. Activity calls are given as the source filed them. Rule as the data show it: active = growth inhibition above about 70%; inactive = the rest.
# Columns and labels:
# [1] = NCI Yeast Anticancer Drug Screen. Data for the rad52 strain (AID 147);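 also: 0% = growth of vehicle-treated control cultures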; conditions: S. cerevisiae rad52 mutant growth inhibition, active compounds read high
# How it was run: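 Screen used a yeast mutant impaired in DNA repair. After compound exposure, growth was measured. Values reflect inhibition compared with vehicle-treated cells.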
# [2] = NCI Yeast Anticancer Drug Screen. Data for the wt1 strain (AID 149);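 also: 0% = growth of vehicle-treated wt1 cultures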; conditions: S. cerevisiae wt1 strain (SPY 50644) growth inhibition, active compounds read high
# How it was run: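 Vehicle-normalised growth inhibition; strain wt1; compound exposure.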
# [3] = NCI Yeast Anticancer Drug Screen. Data for the mgt1 strain (AID 153); conditions: S. cerevisiae mgt1 mutant growth inhibition, active compounds read high
# How it was run: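 Genetically defined yeast (mgt1) treated with compound; inhibition of growth expressed against vehicle-treated controls.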
# [4] = NCI Yeast Anticancer Drug Screen. Data for the rad50 strain (AID 155);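 also: 0% = growth of vehicle-only cultures of the same strain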; conditions: S. cerevisiae rad50 strain growth inhibition, active compounds read high
# How it was run: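 A DNA repair-deficient yeast mutant serves as the test organism; compound-induced growth inhibition is calculated against vehicle-treated cells.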
# [5] = NCI Yeast Anticancer Drug Screen. Data for the mec2-1 strain (AID 157); conditions: S. cerevisiae mec2-1 strain, active compounds read high
# How it was run: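 Readout is yeast growth inhibition, normalised to vehicle-treated controls, in the mec2-1 strain exposed to compound.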
# [6] = NCI Yeast Anticancer Drug Screen. Data for the rad14 strain (AID 159);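 also: 0% = growth of vehicle-treated control cultures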; conditions: S. cerevisiae rad14 strain growth inhibition, active compounds read high
# How it was run: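 Vehicle-treated cultures served as the baseline for growth inhibition of a DNA repair-mutant yeast strain exposed to each compound.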
# [7] = NCI Yeast Anticancer Drug Screen. Data for the sgs1 mgt1 strain (AID 161);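 also: 0% = growth of cultures given vehicle only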; conditions: S. cerevisiae sgs1 mgt1 strain, active compounds read high
# How it was run: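 Compounds are added to genetically altered yeast, and growth is compared with cultures given vehicle alone to give percent inhibition.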
# [8] = NCI Yeast Anticancer Drug Screen. Data for the CLN2oe strain (AID 163);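 also: 0% = growth of vehicle-only control cultures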; conditions: S. cerevisiae CLN2oe strain, active compounds read high
# How it was run: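 Values reflect how much compound exposure reduced yeast growth, referenced to vehicle-exposed cells. Assay organism is a strain with a defined genetic change affecting cell-cycle control.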
# [9] = NCI Yeast Anticancer Drug Screen. Data for the bub3 strain (AID 167); conditions: S. cerevisiae bub3 mutant strain, active compounds read high
# How it was run: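 Inhibition values come from growth of compound-treated mutant yeast normalised to vehicle-treated controls.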
# [10] = NCI Yeast Anticancer Drug Screen. Data for the wt2 strain (AID 169);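 also: 0% = growth of vehicle-treated yeast cultures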; conditions: S. cerevisiae wt2 strain growth inhibition, active compounds read high
# How it was run: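 Values express reduction in yeast growth under compound treatment, referenced to vehicle-treated cells.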
# [11] = NCI Yeast Anticancer Drug Screen. Data for the mlh1 strain (AID 171);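 also: 0% = growth of vehicle-treated control cultures of the same strain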; conditions: S. cerevisiae mlh1 strain growth inhibition, active compounds read high
# How it was run: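 Steps: expose the defined-mutant yeast strain to compound; expose a parallel culture to vehicle; measure growth; express compound effect as inhibition relative to the vehicle culture.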
# [12] = NCI Yeast Anticancer Drug Screen. Data for the sgs1 strain (AID 173);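 also: 0% = growth of vehicle-only control cultures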; conditions: S. cerevisiae sgs1 mutant, active compounds read high
# How it was run: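 Treat defined-mutant yeast with compound; measure growth; calculate inhibition relative to vehicle-treated cells.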
# [13] = NCI Yeast Anticancer Drug Screen. Data for the mlh1 rad18 strain (AID 175); conditions: S. cerevisiae mlh1 rad18 strain growth inhibition, active compounds read high
# How it was run: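 Test agents were incubated with a yeast strain of defined genotype (DNA damage repair defect). Inhibition of growth was derived by comparison with vehicle-exposed cultures.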
# [14] = NCI Yeast Anticancer Drug Screen. Data for the rad18 strain (AID 177); conditions: S. cerevisiae rad18 mutant growth inhibition, active compounds read high
# How it was run: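 A genetically defined yeast mutant impaired in DNA damage repair was treated with test compounds, then its growth was measured against cultures receiving vehicle alone.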
# [15] = NCI Yeast Anticancer Drug Screen. Data for the cln2 rad14 strain (AID 165);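 also: 0% = growth equal to vehicle treated cultures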; conditions: S. cerevisiae cln2 rad14 strain, active compounds read high
# How it was run: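 Relative to vehicle controls, growth inhibition of compound-treated cln2 rad14 yeast was recorded.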
# [16] = at 5.0 µM (retest, dose inferred, filed as 0.5)
# [17] = at 50.0 µM (retest, dose inferred, filed as 5.0)
compound,measurement,setting,value
Cc1cc(I)ccc1N,growth inhibition,[1]; at 1.2 µM,24%
same,growth inhibition,[1]; at 3.7 µM,4%
same,growth inhibition,[1]; at 11.0 µM,24%
same,growth inhibition,[1]; at 33.0 µM,92% (active)
same,growth inhibition,[1]; at 100.0 µM,87% (active)
same,growth inhibition,[2]; at 1.2 µM,-8%
same,growth inhibition,[2]; at 3.7 µM,2%
same,growth inhibition,[2]; at 11.0 µM,-8%
same,growth inhibition,[2]; at 33.0 µM,86% (active)
same,growth inhibition,[2]; at 100.0 µM,91% (active)
same,growth inhibition,[3]; at 1.2 µM,36%
same,growth inhibition,[3]; at 3.7 µM,5%
same,growth inhibition,[3]; at 11.0 µM,28%
same,growth inhibition,[3]; at 33.0 µM,93% (active)
same,growth inhibition,[3]; at 100.0 µM,85% (active)
same,growth inhibition,[4]; at 1.2 µM,-31%
same,growth inhibition,[4]; at 3.7 µM,-13%
same,growth inhibition,[4]; [16],50%
same,growth inhibition,[4]; at 11.0 µM,-13%
same,growth inhibition,[4]; at 33.0 µM,91% (active)
same,growth inhibition,[4]; [17],79% (active)
same,growth inhibition,[4]; at 50.0 µM,85.6% (active)
same,growth inhibition,[4]; at 100.0 µM,93% (active)
same,growth inhibition,[5]; at 1.2 µM,-3%
same,growth inhibition,[5]; at 3.7 µM,4%
same,growth inhibition,[5]; [16],51%
same,growth inhibition,[5]; at 11.0 µM,-2%
same,growth inhibition,[5]; at 33.0 µM,87% (active)
same,growth inhibition,[5]; [17],87% (active)
same,growth inhibition,[5]; at 50.0 µM,88.2% (active)
same,growth inhibition,[5]; at 100.0 µM,92% (active)
same,growth inhibition,[6]; at 1.2 µM,1%
same,growth inhibition,[6]; at 3.7 µM,-15%
same,growth inhibition,[6]; at 11.0 µM,-1%
same,growth inhibition,[6]; at 33.0 µM,93% (active)
same,growth inhibition,[6]; at 100.0 µM,92% (active)
same,growth inhibition,[7]; [16],-1%
same,growth inhibition,[7]; [17],92% (active)
same,growth inhibition,[7]; at 50.0 µM,89.3% (active)
same,growth inhibition,[8]; at 1.2 µM,-10%
same,growth inhibition,[8]; at 3.7 µM,-15%
same,growth inhibition,[8]; at 11.0 µM,-3%
same,growth inhibition,[8]; at 33.0 µM,79% (active)
same,growth inhibition,[8]; at 100.0 µM,86% (active)
same,growth inhibition,[9]; at 1.2 µM,1%
same,growth inhibition,[9]; at 3.7 µM,-7%
same,growth inhibition,[9]; [16],27%
same,growth inhibition,[9]; at 11.0 µM,11%
same,growth inhibition,[9]; at 33.0 µM,90% (active)
same,growth inhibition,[9]; [17],90% (active)
same,growth inhibition,[9]; at 50.0 µM,86.8% (active)
same,growth inhibition,[9]; at 100.0 µM,94% (active)
same,growth inhibition,[10]; at 1.2 µM,-28%
same,growth inhibition,[10]; at 3.7 µM,-10%
same,growth inhibition,[10]; at 11.0 µM,-13%
same,growth inhibition,[10]; at 33.0 µM,88% (active)
same,growth inhibition,[10]; at 100.0 µM,94% (active)
same,growth inhibition,[11]; at 1.2 µM,25%
same,growth inhibition,[11]; at 3.7 µM,13%
same,growth inhibition,[11]; at 11.0 µM,10%
same,growth inhibition,[11]; at 33.0 µM,89% (active)
same,growth inhibition,[11]; at 100.0 µM,92% (active)
same,growth inhibition,[12]; at 1.2 µM,19%
same,growth inhibition,[12]; at 3.7 µM,5%
same,growth inhibition,[12]; at 11.0 µM,4%
same,growth inhibition,[12]; at 33.0 µM,90% (active)
same,growth inhibition,[12]; at 100.0 µM,91% (active)
same,growth inhibition,[13]; [16],41%
same,growth inhibition,[13]; [17],73% (active)
same,growth inhibition,[13]; at 50.0 µM,85.6% (active)
same,growth inhibition,[14]; at 1.2 µM,-18%
same,growth inhibition,[14]; at 3.7 µM,-4%
same,growth inhibition,[14]; at 11.0 µM,-15%
same,growth inhibition,[14]; at 33.0 µM,85% (active)
same,growth inhibition,[14]; at 100.0 µM,87% (active)
CCCCCCCCNC(=O)C1=C(C)NC(C)=C(C(=O)NCCCCCCCC)C1,growth inhibition,[1]; at 1.2 µM,0%
same,growth inhibition,[1]; at 3.7 µM,1%
same,growth inhibition,[1]; at 11.0 µM,3%
same,growth inhibition,[1]; at 33.0 µM,-4%
same,growth inhibition,[1]; at 100.0 µM,3%
same,growth inhibition,[2]; at 1.2 µM,2%
same,growth inhibition,[2]; at 3.7 µM,3%
same,growth inhibition,[2]; at 11.0 µM,1%
same,growth inhibition,[2]; at 33.0 µM,0%
same,growth inhibition,[2]; at 100.0 µM,3%
same,growth inhibition,[4]; at 1.2 µM,-4%
same,growth inhibition,[4]; at 3.7 µM,-13%
same,growth inhibition,[4]; [16],8%
same,growth inhibition,[4]; at 11.0 µM,-17%
same,growth inhibition,[4]; at 33.0 µM,-3%
same,growth inhibition,[4]; [17],6%
same,growth inhibition,[4]; at 50.0 µM,-29.5%
same,growth inhibition,[4]; at 100.0 µM,4%
same,growth inhibition,[5]; at 1.2 µM,0%
same,growth inhibition,[5]; at 3.7 µM,2%
same,growth inhibition,[5]; [16],-7%
same,growth inhibition,[5]; at 11.0 µM,0%
same,growth inhibition,[5]; at 33.0 µM,-4%
same,growth inhibition,[5]; [17],14%
same,growth inhibition,[5]; at 50.0 µM,-5.25%
same,growth inhibition,[5]; at 100.0 µM,7%
same,growth inhibition,[6]; at 1.2 µM,1%
same,growth inhibition,[6]; at 3.7 µM,0%
same,growth inhibition,[6]; at 11.0 µM,2%
same,growth inhibition,[6]; at 33.0 µM,4%
same,growth inhibition,[6]; at 100.0 µM,11%
same,growth inhibition,[7]; [16],-7%
same,growth inhibition,[7]; [17],4%
same,growth inhibition,[7]; at 50.0 µM,0.45%
same,growth inhibition,[8]; at 1.2 µM,4%
same,growth inhibition,[8]; at 3.7 µM,2%
same,growth inhibition,[8]; at 11.0 µM,-1%
same,growth inhibition,[8]; at 33.0 µM,0%
same,growth inhibition,[8]; at 100.0 µM,2%
same,growth inhibition,[15]; [16],42%
same,growth inhibition,[15]; [17],2%
same,growth inhibition,[15]; at 50.0 µM,35.4%
same,growth inhibition,[9]; at 1.2 µM,0%
same,growth inhibition,[9]; at 3.7 µM,0%
same,growth inhibition,[9]; [16],35%
same,growth inhibition,[9]; at 11.0 µM,0%
same,growth inhibition,[9]; at 33.0 µM,0%
same,growth inhibition,[9]; [17],-4%
same,growth inhibition,[9]; at 50.0 µM,-6.55%
same,growth inhibition,[9]; at 100.0 µM,2%
same,growth inhibition,[10]; at 1.2 µM,1%
same,growth inhibition,[10]; at 3.7 µM,1%
same,growth inhibition,[10]; at 11.0 µM,0%
same,growth inhibition,[10]; at 33.0 µM,1%
same,growth inhibition,[10]; at 100.0 µM,2%
same,growth inhibition,[11]; at 1.2 µM,0%
same,growth inhibition,[11]; at 3.7 µM,2%
same,growth inhibition,[11]; at 11.0 µM,0%
same,growth inhibition,[11]; at 33.0 µM,2%
same,growth inhibition,[11]; at 100.0 µM,8%
same,growth inhibition,[12]; at 1.2 µM,2%
same,growth inhibition,[12]; at 3.7 µM,3%
same,growth inhibition,[12]; at 11.0 µM,-3%
same,growth inhibition,[12]; at 33.0 µM,3%
same,growth inhibition,[12]; at 100.0 µM,14%
same,growth inhibition,[13]; [16],8%
same,growth inhibition,[13]; [17],-5%
same,growth inhibition,[13]; at 50.0 µM,-23.8%
same,growth inhibition,[14]; at 1.2 µM,-1%
same,growth inhibition,[14]; at 3.7 µM,-2%
same,growth inhibition,[14]; at 11.0 µM,-4%
same,growth inhibition,[14]; at 33.0 µM,-8%
same,growth inhibition,[14]; at 100.0 µM,2%
